Compound activity (PubChem BioAssay)
NS1 inh: influenza NS1 inhibition | Potency, µM (titrated, usually from 46.1 µM) | 270,000 tested, 0.4% active | AID 2326; further: actives are rising curves; nearly all actives have a fitted effect of over 50% in size
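In this qHTS, NS1 from influenza A is expressed in budding yeast, where it slows growth. Cells are switched from glucose to 2% galactose medium (pH 6.0, -URA), treated with compound, and growth recovery is read at OD600.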
Shiga inhibitor: blocks Shiga toxin action in Vero cells. Vero cells, Shiga toxin protein synthesis inhibition reporter. inhibition, % at 38.7 µM. 290,000 tested, 9.2% active; in the data active means inhibition mostly above about 28%, no sharp cut-off; inactive means mostly below about 43%
SARS PLpro yeast: SARS-CoV PLP inhibition in yeast | S. cerevisiae expressing SARS-CoV PLpro, growth rescue | Potency, µM (series often up to 32.9 µM), most hits filed as activators | 330,000 tested, 0.19% active | AID 485353; further: nearly all actives have a fitted effect of over 55% in size
CHX counter: counter-screen hit for Shiga toxin inhibitors, cycloheximide | 300,000 tested, 12% active | cell reporter, cycloheximide protein synthesis inhibition counterscreen | max response, %; in the data active means max response mostly above about 13%, no sharp cut-off; inactive means mostly below about 14%; further: read at 38.3 µM for the half of the compounds with a filed dose
Each line names hits and unclear results; the compound was inactive in the other large screens. This is a sample that favours compounds with a hit; in the whole collection about 12% have one here. Unless noted, the call rests on the fitted dose curve.

CC(C)CCNC(=S)Nc1ccc([N+](=O)[O-])cc1	CHX counter 30.2
CCN(CC)c1ccc(/C=N/NC(=O)OC(C)(C)C)cc1	Shiga inhibitor 85.5, CHX counter 34.0
O=C(CSc1cccc[n+]1[O-])Nc1ccc2c(c1)OCCO2	CHX counter 15.8
Cc1csc(N/N=C/c2ccccn2)n1	none (no result: NS1 inh)
CC(=O)N[C@H]1[C@H](OC2CCCCC2)O[C@H](COC(C)=O)[C@@H](OC(C)=O)[C@@H]1OC(C)=O	none
Cc1ccc(CSCC(=O)Nc2ccccc2C(=O)O)cc1	Shiga inhibitor 47.1, CHX counter 35.6
S=c1[nH]c2ccccc2n2cccc12	none
C=C[C@H]1CN2CC[C@@H]1C[C@H]2[C@@H](O)c1ccnc2ccc(OC)cc12	none (no result: NS1 inh, SARS PLpro yeast)
COc1ccccc1OCCn1cc(C(=O)c2ccco2)c2ccccc21	none
O=C(Nc1ccc(F)cc1)C1CCCN1S(=O)(=O)c1ccc(Br)cc1 (centres undefined)	none
CN(C)C=Nc1ncc2c([nH]c3ccccc32)c1C#N	CHX counter 49.8
Cc1ccc(-n2ncc3c(NNC(=O)Cc4ccccc4)ncnc32)cc1	CHX counter 14
NC(=O)c1ccccc1NC(=O)Nc1ccc(F)c(Cl)c1	Shiga inhibitor 55.8, CHX counter 42.1
Cc1ccc(NC(=O)CN2CCOCC2)c(Br)c1	CHX counter 22.6 (no result: Shiga inhibitor)
C[N+](C)(N)Cc1nc(-c2ccc(Cl)cc2)no1	none (no result: Shiga inhibitor, SARS PLpro yeast, CHX counter)
O=C(COC(=O)c1ccc([N+](=O)[O-])s1)Nc1ccc(F)cc1	none (no result: NS1 inh, Shiga inhibitor, CHX counter)
CCCCOCCCNC(=O)c1ccc([N+](=O)[O-])c(C)c1	none
COc1ccc(-c2nc(N)c3ncn([C@H]4O[C@@H](CO)[C@@H](O)[C@@H]4O)c3n2)cc1	none (no result: Shiga inhibitor, SARS PLpro yeast, CHX counter)
CCC(C)(C)NC(=O)CN(CCc1cccc(C)c1)C(=O)c1csnn1	none
O=C(O)c1ccc(N/N=C/c2ccc(-c3ccccc3Cl)o2)cc1	Shiga inhibitor 99.7, CHX counter 50.4
COc1ccc(CN2CCN(C(C)C(=O)N3CCc4ccccc43)CC2)cc1OC (centres undefined)	none
Cc1csc(NC(=O)Nc2cccc(Cl)c2)n1	Shiga inhibitor 86.0, CHX counter 30.0
CC(=O)N[C@@H]1c2c(ccc3ccccc23)OC[C@@H]1COC(C)=O	none (no result: NS1 inh)
N/C(=N\O)c1ccccc1-n1cccc1	none (no result: NS1 inh)
Cc1cc(-n2c(C)cc(C(=O)CN3C(=O)NC4(CCCCC4)C3=O)c2C)no1	CHX counter 9.7
Cc1ccc(CNc2nc3ccccc3n2C)cc1	CHX counter 23
Cc1ccc(N2C(=O)CC(NNC(=O)c3cccc(S(=O)(=O)N4CCCC4)c3)C2=O)cc1 (centres undefined)	none
CCOC(=O)C1(CCCc2ccccc2)CCN(C(=O)c2ocnc2C)CC1	none
COc1ccc(NC(=O)CN(Cc2ccccc2)S(C)(=O)=O)cc1	none
COc1ccc(NC(=O)Cn2cnc3c(oc4nc5c(cc43)COC(C)(C)C5)c2=O)cc1	none
COc1ccc(C(=O)NCc2ccc(-c3nc4ccccc4s3)cc2)cc1	CHX counter 44
Cn1cnc(C(=O)N2CCc3ccccc3C2)c1C(=O)N1CCc2ccccc2C1	none (no result: NS1 inh, Shiga inhibitor, CHX counter)
COc1ccc(C(=O)COC(=O)c2cc(=O)[nH]c3ccccc23)c(OC)c1	none (no result: NS1 inh, Shiga inhibitor, CHX counter)
CCC(C)c1ccc(OCC(=O)Nc2ccc(Cl)cn2)cc1 (centres undefined)	CHX counter 35
CCN(CC)c1cc(C)c2cc(NC(=O)c3ccccc3F)ccc2n1	CHX counter 16
CC(=O)Oc1ccc(N(C(C)=O)S(=O)(=O)c2cccs2)c2ccccc12	none
COc1ccc(NC(=O)c2cccs2)cc1	Shiga inhibitor 78, CHX counter 41
C/C(=N\NC(=S)Nc1ccccc1C)c1cc2ccccc2o1	Shiga inhibitor 26, CHX counter 17
COC(=O)C1=C(C)N(CCc2cc(OC)c(OC)c(OC)c2)C(=O)N[C@H]1c1cccs1	none
O=C1CCCc2cc(S(=O)(=O)N3CCC(C(=O)NCc4ccccc4)CC3)ccc2N1	none
O=C(O)CCCC(=O)N1N=C(c2ccccc2)CC1c1ccc2nccnc2c1 (centres undefined)	none
O=[N+]([O-])c1ccccc1/C=N/n1c(C2CCCCC2)n[nH]c1=S	CHX counter 34.4
CCOc1ccc(C(=O)NCC(C)NC(=O)c2ccc(OCC)cc2)cc1 (centres undefined)	none
O=C(Nc1ccc(OC(F)F)cc1)Nc1cccc(C(F)(F)F)c1	CHX counter 12
CC(C)COc1ccc(/C(=N/O)c2ccccc2)cc1	CHX counter 30
C=CCn1c(CNC(=O)c2ccco2)nnc1SCC(=O)c1ccc(F)cc1	none
CCOC(=O)N1CCN(C(=O)COC(=O)c2oc3ccc(OC)cc3c2C)CC1	Shiga inhibitor 32.1, CHX counter 16.2
Cc1cc(C)cc(N=C2SC(CC(=O)Nc3ccccc3)C(=O)N2CCN2CCOCC2)c1 (centres undefined)	none (no result: NS1 inh)
Cc1ccc(-n2[nH]c(C)c(C=Nc3cc(C)ccn3)c2=O)cc1	none
O=C(CN1CCCCC1)Nc1cccc(Br)c1	CHX counter 15
O=C(NCCCN1CCC(Cc2ccccc2)CC1)C1CCN(S(=O)(=O)N2CCC3(CC2)OCCO3)CC1	CHX counter 35 (no result: NS1 inh)
Cc1cccc(NC(=O)CCCN2C(=O)C3CC=CCC3C2=O)c1 (centres undefined)	none
O=C(Nc1ccc(Oc2ccc3ccccc3c2)cc1)c1ccco1	none
Clc1ccc2nc(CSc3nc4ccccc4o3)cn2c1	Shiga inhibitor 129, CHX counter 37
COc1ccc(S(=O)(=O)/N=C2/NC(=O)/C(=C/c3ccco3)S2)cc1	none
CS(=O)(=O)N(CC(=O)Nc1ccc2c(c1)OCCO2)c1ccc2c(c1)OCO2	CHX counter 10.3
CC(C)(C)SCCNC(=O)/C=C/c1ccc([N+](=O)[O-])cc1	Shiga inhibitor 33, CHX counter 21
Nc1nc(CSc2ncn(-c3ccccc3)n2)cs1	Shiga inhibitor 92, CHX counter 38
COc1ccccc1/C=C/C(=O)NCCc1ccccn1	Shiga inhibitor 87.5, CHX counter 55.5
O=C(NCCc1ccccc1)c1ccc(NCC2CCCO2)c([N+](=O)[O-])c1 (centres undefined)	Shiga inhibitor 116.8, CHX counter 42.6 (no result: NS1 inh)
COc1cccc(C2=CC(c3cccs3)n3nnnc3N2)c1 (centres undefined)	Shiga inhibitor 48.2, CHX counter 40.6
Cc1ccc(C(=O)Nc2nnc(C)s2)cc1	Shiga inhibitor 63.9, CHX counter 27.3 (no result: NS1 inh)
COc1ccc(-c2cc(C(=O)Nc3ccc(S(=O)(=O)Nc4ncccn4)cc3)c3ccccc3n2)cc1	none
CCC(NC(=O)CNC(=O)CNC(=O)c1ccc(Cl)cc1Cl)c1ccc(C)cc1 (centres undefined)	none
O=C(/C=C/c1ccco1)NC(=S)Nc1cccc(-c2nc3ccccc3o2)c1	none
Cn1nnnc1SCC(=O)Nc1cc(S(=O)(=O)N2CCCCC2)ccc1Cl	none (no result: NS1 inh, Shiga inhibitor, CHX counter)
COc1ccc(OCc2cc(C(=O)NC(C)Cc3ccccn3)no2)c(Cl)c1 (centres undefined)	Shiga inhibitor 37, CHX counter 35
